Reference: PubChem BioAssay (EPA / NIEHS)
Several values for one entry are separate records, joined by “and”; a condition that tells them apart may be missing. Identical values can stand only once. A structure can be active in one record and inactive in another. Activity calls are given as the source filed them. Rule for the calls: active = hit-call score of the fitted dose curve at least 0.9, where 1 is the maximum; inactive = score below 0.9.

Legend:
[1] = read-out: KRT18 (gene 3875); assay: BSK_BF4T_Keratin818: BioMAP Diversity Plus: BF4T Assay for Keratin 818 Biomarker Activity (AID 2284266); conditions: primary human bronchial epithelial cells with fibroblasts
Outline: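 Co-culture of human bronchial epithelial cells and dermal fibroblasts, chemical exposure 24 h. Keratin 8/18 measured by ELISA; positive-direction fit vs DMSO. SRB total protein run in parallel cultures for cytotoxicity.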

[2] = BSK_MyoF_SRB: Viability Assessment in the BioMAP Diversity Plus: MyoF Assay (AID 2284267); conditions: primary human lung fibroblasts;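 note: total protein by SRB absorbance in parallel cultures as cytotoxicity measure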
Outline: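 Read-out is SRB absorbance at 560 nm, reflecting total protein in parallel lung fibroblast cultures harvested 24 h after compound addition. Cells were TCA-fixed (10%) and stained with 0.1% SRB; activity is referenced to DMSO.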

[3] = read-out: Matrix Metallopeptidase 1 (MMP1), MMP1 (gene 4312); assay: BSK_MyoF_MMP1: BioMAP Diversity Plus: MyoF Assay for Matrix Metallopeptidase 1 (MMP1) Biomarker Activity (AID 2284268); conditions: primary human lung fibroblasts
Outline: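 Fibroblasts from human lung receive compound for 24 h before ELISA quantitation of MMP1. DMSO serves as baseline, and the endpoint is fitted for signal gain.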

[4] = read-out: TIMP metallopeptidase inhibitor 1 (TIMP1), TIMP1 (gene 7076); assay: BSK_MyoF_TIMP1: BioMAP Diversity Plus: MyoF Assay for TIMP metallopeptidase inhibitor 1 (TIMP1) Biomarker Activity (AID 2284269); conditions: primary human lung fibroblasts
Outline: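 Fibroblasts from human lung are dosed with chemical, cultured 24 h, and assayed for TIMP-1 by ELISA. Increases over the DMSO baseline are scored, with SRB total-protein staining run in parallel for cytotoxicity.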

[5] = read-out: Matrix Metallopeptidase 1 (MMP1), MMP1 (gene 4312); assay: BSK_BF4T_MMP1: BioMAP Diversity Plus: BF4T Assay for Matrix Metallopeptidase 1 (MMP1) Biomarker Activity (AID 2284270); conditions: primary human bronchial epithelial cells with fibroblasts
Outline: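 Co-culture of human bronchial epithelial cells and dermal fibroblasts; MMP-1 levels measured by ELISA 24 hours after chemical dosing, relative to DMSO. Cytotoxicity checked in parallel cultures by SRB total-protein staining.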

[6] = read-out: Matrix Metallopeptidase 3 (MMP3), MMP3 (gene 4314); assay: BSK_BF4T_MMP3: BioMAP Diversity Plus: BF4T Assay for Matrix Metallopeptidase 3 (MMP3) Biomarker Activity (AID 2284271); conditions: primary human bronchial epithelial cells with fibroblasts
Outline: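 Co-culture of human bronchial epithelial cells and dermal fibroblasts dosed 24 h; MMP-3 measured by ELISA, positive-direction fit versus DMSO. Cytotoxicity tracked by SRB total-protein staining (560 nm) in parallel cultures.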

[7] = read-out: Tissue plasminogen activator (tPA), PLAT (gene 5327); assay: BSK_BF4T_tPA: BioMAP Diversity Plus: BF4T Assay for Tissue plasminogen activator (tPA) Biomarker Activity (AID 2284272); conditions: primary human bronchial epithelial cells with fibroblasts
Outline: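 tPA level quantified by ELISA at 24 h post-treatment in bronchial epithelial/dermal fibroblast co-cultures, gain of signal scored against DMSO baseline. Parallel cultures stained with 0.1% SRB (560 nm) to flag overt cytotoxicity.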

[8] = read-out: Plasminogen Activator Inhibitor-1 (PAI1), SERPINE1 (gene 5054); assay: BSK_BF4T_PAI1: BioMAP Diversity Plus: BF4T Assay for Plasminogen Activator Inhibitor-1 (PAI1) Biomarker Activity (AID 2284273); conditions: primary human bronchial epithelial cells with fibroblasts
Outline: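 Co-culture of human bronchial epithelial cells and dermal fibroblasts exposed to compound for 24 h. PAI-1 measured by ELISA; activity fitted in positive direction versus DMSO. Parallel SRB staining assessed overt cytotoxicity.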

[9] = BSK_BF4T_SRB: Viability Assessment in the BioMAP Diversity Plus: BF4T Assay (AID 2284274); conditions: primary human bronchial epithelial cells with fibroblasts;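 for AC50: total cell protein by sulforhodamine B staining as a cytotoxicity measure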
Outline: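 Co-culture of human bronchial epithelial cells and dermal fibroblasts (BioMAP BF4T) exposed 24 h. Total protein by sulforhodamine B staining (0.1% SRB after 10% TCA fixation, 560 nm) in parallel cultures; fitted vs DMSO.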

[10] = read-out: urokinase Plasminogen Activator (uPA), PLAU (gene 5328); assay: BSK_BF4T_uPA: BioMAP Diversity Plus: BF4T Assay for urokinase Plasminogen Activator (uPA) Biomarker Activity (AID 2284275); conditions: primary human bronchial epithelial cells with fibroblasts
Outline: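 Co-culture of human bronchial epithelial cells and dermal fibroblasts; uPA quantified by ELISA 24 hours after dosing, fitted relative to DMSO. Parallel SRB total-protein staining assessed overt cytotoxicity.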

[11] = read-out: Matrix Metallopeptidase 9 (MMP9), MMP9 (gene 4318); assay: BSK_BF4T_MMP9: BioMAP Diversity Plus: BF4T Assay for Matrix Metallopeptidase 9 (MMP9) Biomarker Activity (AID 2284276); conditions: primary human bronchial epithelial cells with fibroblasts
Outline: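 Co-culture of human bronchial epithelial cells and dermal fibroblasts dosed for 24 h; MMP-9 quantified by ELISA and fitted upward versus DMSO. Cytotoxicity monitored in parallel cultures by SRB total-protein staining at the biomarker time point.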

[12] = read-out: Interleukin-8 (IL8), CXCL8 (gene 3576); assay: BSK_IMphg_IL8: BioMAP Diversity Plus: IMphg Assay for Interleukin-8 (IL8) Biomarker Activity (AID 2284277); conditions: primary human endothelial cells with macrophages
Outline: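 Co-culture of human venular endothelial cells and macrophages exposed to chemicals for 24 h; IL-8 quantified by ELISA and compared against the DMSO baseline, with SRB total-protein staining in parallel cultures for cytotoxicity.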

[13] = read-out: Intercellular Adhesion Molecule 1 (ICAM1), ICAM1 (gene 3383); assay: BSK_BE3C_ICAM1: BioMAP Diversity Plus: BE3C Assay for Intercellular Adhesion Molecule 1 (ICAM1) Biomarker Activity (AID 2284278); conditions: primary human bronchial epithelial cells
Outline: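 Human primary bronchial epithelial cultures; compound added; 24 h incubation; cell-surface ICAM-1 measured by ELISA; signal increase fitted relative to DMSO negative control.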

[14] = read-out: Interferon-inducible T-cell alpha chemoattractant (ITAC), CXCL11 (gene 6373); assay: BSK_BE3C_ITAC: BioMAP Diversity Plus: BE3C Assay for Interferon-inducible T-cell alpha chemoattractant (ITAC) Biomarker Activity (AID 2284279); conditions: primary human bronchial epithelial cells
Outline: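 BE3C cells (human primary bronchial epithelium), 24 h compound exposure, I-TAC by ELISA, DMSO = negative control/baseline, positive fitting direction.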

[15] = read-out: Interleukin-8 (IL8), CXCL8 (gene 3576); assay: BSK_BE3C_IL8: BioMAP Diversity Plus: BE3C Assay for Interleukin-8 (IL8) Biomarker Activity (AID 2284280); conditions: primary human bronchial epithelial cells
Outline: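 IL-8 signal gain, normalised to DMSO vehicle, was scored after a 24 h chemical exposure of primary human bronchial epithelial cells, with detection by ELISA.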

[16] = read-out: Epidermal growth factor receptor (EGFR), EGFR (gene 1956); assay: BSK_BE3C_EGFR: BioMAP Diversity Plus: BE3C Assay for Epidermal growth factor receptor (EGFR) Biomarker Activity (AID 2284281); conditions: primary human bronchial epithelial cells
Outline: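 Compound is added to human bronchial epithelial cells, cells incubate 24 h, then EGFR is detected by ELISA. Values reflect positive-direction fitting relative to DMSO.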

[17] = read-out: KRT18 (gene 3875); assay: BSK_BE3C_Keratin818: BioMAP Diversity Plus: BE3C Assay for Keratin 818 Biomarker Activity (AID 2284282); conditions: primary human bronchial epithelial cells
Outline: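 Chemicals are added to human lung bronchial epithelial primary cells (BE3C system) and incubated 24 h. Keratin 8/18 is then measured by ELISA, with parallel SRB total-protein staining gauging overt cytotoxicity.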

[18] = read-out: Matrix Metallopeptidase 9 (MMP9), MMP9 (gene 4318); assay: BSK_BE3C_MMP9: BioMAP Diversity Plus: BE3C Assay for Matrix Metallopeptidase 9 (MMP9) Biomarker Activity (AID 2284283); conditions: primary human bronchial epithelial cells
Outline: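 Endpoint is the ELISA MMP-9 signal in human primary bronchial epithelial cultures taken 24 h after chemical dosing. DMSO serves as negative control and baseline, with gain-of-signal fitting.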

[19] = read-out: Plasminogen activator inhibitor-1 (PAI1), SERPINE1 (gene 5054); assay: BSK_CASM3C_PAI1: BioMAP Diversity Plus: CASM3C Assay for Plasminogen activator inhibitor-1 (PAI1) Biomarker Activity (AID 2284284); conditions: primary human coronary artery smooth muscle cells;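 note: PAI-1 protein level measured by ELISA 24 h after dosing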
[20] = read-out: Monocyte Chemoattractant Protein-1 (MCP1), CCL2 (gene 6347); assay: BSK_hDFCGF_MCP1: BioMAP Diversity Plus: hDFCGF Assay for Monocyte Chemoattractant Protein-1 (MCP1) Biomarker Activity (AID 2284285); conditions: primary human foreskin fibroblasts
Outline: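 Human foreskin fibroblasts (hDFCGF system) were exposed to compound and secreted MCP-1 was measured by ELISA after 24 hours. Activity was fitted relative to DMSO. Cytotoxicity was checked by SRB total-protein staining in parallel cultures.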

Measured: AC50

O=C(O)C(F)(F)C(F)(F)C(F)(F)C(F)(F)C(F)(F)C(F)(F)C(F)(F)C(F)(F)F
active: [1] 51.6 µM and 55.1 µM | [5] 48.4 µM and 51.1 µM | [6] 47.4 µM and 55.2 µM | [7] 35.6 µM and 27.7 µM | [8] 47.5 µM and 46.2 µM | [9] 43.3 µM and 44 µM | [10] 50.3 µM and 54.7 µM | [11] 44.2 µM and 45.2 µM | [12] 15.8 µM and 5.94 µM | [13] 56.4 µM and 54.7 µM | [14] 49.1 µM and 56 µM | [15] 23.3 µM and 24.3 µM | [17] 30 µM and 47.6 µM | [18] 54 µM and 56.6 µM
inactive: [2] | [3] | [4] | [16] | [19] | [20]

O=S(=O)(O)C(F)(F)C(F)(F)C(F)(F)C(F)(F)C(F)(F)C(F)(F)F
inactive: [1] | [2] | [3] | [4] | [5] | [6] | [7] | [8] | [9] | [10] | [11] | [12] | [13] | [14] | [15] | [16] | [17] | [18] | [19] | [20]
active: [12] 22.9 µM

NS(=O)(=O)C(F)(F)C(F)(F)C(F)(F)C(F)(F)C(F)(F)C(F)(F)C(F)(F)C(F)(F)F
active: [1] 44.7 µM and 31.5 µM | [2] 43.1 µM and 42.8 µM | [4] 35.1 µM and 21.5 µM | [6] 52.2 µM and 49.7 µM | [7] 51.4 µM and 55 µM | [8] 44 µM and 45.9 µM | [9] 45 µM and 47.5 µM | [10] 48.2 µM and 44.3 µM | [11] 23.3 µM and 34 µM | [12] 52.1 µM and 14.9 µM | [13] 55 µM and 53 µM | [14] 43.2 µM and 36.9 µM | [15] 24.3 µM and 11.4 µM | [16] 25.1 µM and 38 µM | [17] 46.9 µM and 48 µM | [18] 30 µM | [20] 21.7 µM and 17.3 µM
inactive: [3] | [5] | [19]

Sc1ccccc1
inactive: [2] | [3] | [4]

Oc1c(Cl)c(Cl)c(Cl)c(Cl)c1Cl
active: [2] 6.05 µM | [3] 11.5 µM | [4] 9.53 µM

O=C(O)C(F)(F)C(F)(F)C(F)(F)C(F)(F)C(F)(F)F
inactive: all assays above

O=C(O)C(F)(F)C(F)(F)C(F)(F)C(F)(F)C(F)(F)C(F)(F)C(F)(F)C(F)(F)C(F)(F)F
inactive: [1] | [3] | [12] | [16] | [17] | [19]
active: [1] 15 µM | [2] 50 µM and 38.9 µM | [3] 45 µM | [4] 50.6 µM and 37.4 µM | [5] 14.1 µM and 11 µM | [6] 18.5 µM and 21.3 µM | [7] 34.6 µM and 17.3 µM | [8] 22.9 µM and 24.8 µM | [9] 17.7 µM and 19.3 µM | [10] 14.6 µM and 18 µM | [11] 20 µM and 20.5 µM | [13] 16.9 µM and 14.6 µM | [14] 12.8 µM and 13.7 µM | [15] 10.1 µM and 14.2 µM | [16] 7.27 µM | [17] 14.5 µM | [18] 15.1 µM and 17.4 µM | [20] 56.1 µM and 56.6 µM

COc1ccc(O)c(C(C)(C)C)c1
inactive: [13] | [14] | [15] | [16] | [17] | [18] | [19] | [20]

O=S(=O)(O)C(F)(F)C(F)(F)C(F)(F)C(F)(F)F
active: [12] 30 µM and 33.4 µM
inactive: all other assays above
